Shown are actives, neighbours in structure and some others; about 22% of the full set was active somewhere.
CYP2C19 inhib – inhibitors of human CYP2C19. P33261. CYP2C19 Supersomes, luciferin-H EGE luminescence, 30 min. inhibition, % at 5 µM. actives 21% (n = 96,000). AID 778;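 active = CYP2C19 inhibition above a set limit at 5 µM in the primary screen, cut at about 50% in these data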
CYP2C9 inhib – human CYP2C9 inhibition; CYP2C9 Supersomes, luciferin-H conversion, luminescence; inhibition, % at 5 µM; actives 20% (n = 96,000); P11712;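 active = blocking of liver enzyme CYP2C9 beyond about 50% at 5 µM, limit read from the data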
Target sequence (P11712 whole entry, looked up): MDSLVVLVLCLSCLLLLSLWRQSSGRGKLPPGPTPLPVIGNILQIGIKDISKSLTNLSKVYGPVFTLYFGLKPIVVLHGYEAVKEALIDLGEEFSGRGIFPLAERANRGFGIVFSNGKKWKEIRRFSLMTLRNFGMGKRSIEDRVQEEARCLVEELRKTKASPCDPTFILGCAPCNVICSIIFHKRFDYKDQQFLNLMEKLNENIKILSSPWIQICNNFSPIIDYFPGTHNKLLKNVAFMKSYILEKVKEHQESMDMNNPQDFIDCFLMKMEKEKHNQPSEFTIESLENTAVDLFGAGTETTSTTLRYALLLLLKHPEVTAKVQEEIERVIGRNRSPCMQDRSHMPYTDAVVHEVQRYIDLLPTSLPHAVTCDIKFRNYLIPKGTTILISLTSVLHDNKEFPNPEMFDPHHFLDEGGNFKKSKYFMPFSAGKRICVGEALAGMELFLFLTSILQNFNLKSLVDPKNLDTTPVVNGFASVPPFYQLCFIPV
CYP2C9 act – CYP2C9 (human) activation; recombinant CYP2C9, luciferin-H conversion, luminescence; hits give high values; factor 1 = untreated enzyme, 0 = blocked; activation factor at 5 µM; actives 1.4% (n = 96,000); AID 1024;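 active = activation factor of 2 or more for CYP2C9 at a 5 µM dose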
E-sel TNF inh – TNF alpha driven E-selectin expression inhibition. HUVEC TNFa-induced E-selectin immunofluorescence, high content. inhibition, % at 2 µM. actives 0.71% (n = 120,000). AID 1246;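 active = inhibition above the batch mean plus 3 SD, and confirmed as a hit on visual image review, cut at about 43% in these data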
CYP2C19 activ – increases human CYP2C19 enzyme activity; P33261; recombinant CYP2C19, luciferin-H EGE luminescence; hits give high values; 0 = fully inhibited enzyme, 1 = untreated enzyme; AID 1025; 96,000 tested, under 10 active; activation factor at 5 µM;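 active = activation factor of at least 2 at 5 µM in the primary screen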
F-actin modifier – alters cytoskeleton assembly in HUVEC cells. HUVEC TNFa F-actin phalloidin imaging, high content. inhibition, % at 2 µM. actives 0.18% (n = 91,000);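 active = inhibition above the batch mean plus 3 SD and confirmed as a hit by visual image inspection, cut at about 30% in these data, passing the limit was not always enough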
Each line names hits and unclear results; the compound was inactive in the other large screens.

CCOC(=O)c1cccc(NC(=O)C2CCN(S(=O)(=O)c3cnc[nH]3)CC2)c1	CYP2C19 inhib 99, CYP2C9 inhib 100 (no result: E-sel TNF inh)
Cc1c(N=C2SC(CC(=O)Nc3ccccc3)C(=O)N2CCN2CCOCC2)c(=O)n(-c2ccccc2)n1C (stereo not given)	none (no result: CYP2C19 inhib, CYP2C9 inhib, CYP2C9 act, CYP2C19 activ, F-actin modifier)
CCOc1cc(/C=N\O)cc(Cl)c1OCC	none (no result: CYP2C19 inhib, CYP2C9 inhib, CYP2C9 act, CYP2C19 activ)
Cc1ccc(CN/C=C/C(=O)c2ccc(Br)cc2)cc1	none
Cc1ccc(C(=O)CSc2nnnn2C(C)C)c(C)c1	CYP2C19 inhib 77
Cc1cccc(C)c1NC(=O)C(NC=O)c1ccccc1Cl (stereo not given)	none
Cc1cc(C(=O)CSc2nc3ccccc3o2)c(C)n1C1CC1	none (no result: E-sel TNF inh, F-actin modifier)
CCOC(=O)C1CCN(S(=O)(=O)c2ccc(C(=O)OC)cc2)CC1	none
COc1cc(C(=O)OCC(=O)Nc2ccc(F)cc2F)cc(OC)c1OC	CYP2C19 inhib 64.7 (no result: E-sel TNF inh)
C=CCn1c(COc2ccccc2)nnc1SCC(=O)O	E-sel TNF inh 62
Cc1csc(C(=O)O)c1-c1c(C)csc1C(=O)O	none (no result: CYP2C19 inhib, CYP2C9 inhib, CYP2C9 act, CYP2C19 activ, F-actin modifier)
CCCc1cc(=O)[nH]c(SCC(=O)N(Cc2ccccc2)C(C)C)n1	CYP2C19 inhib 68, CYP2C9 inhib 85
CC(C)(C)C(=O)[C@@H]1[C@@H]2C(=O)N(Cc3ccccc3)C(=O)[C@@H]2[C@H]2c3ccccc3C=CN12	CYP2C19 inhib 74.5, CYP2C9 inhib 75.3
C/C(=N\Nc1cccc(Cl)c1)c1ccc(-n2ccnc2)cc1	none (no result: CYP2C19 inhib, CYP2C9 inhib, CYP2C9 act, CYP2C19 activ, F-actin modifier)
CN(Cc1ccccc1)C(=O)c1cc(-c2ccc(Br)cc2)on1	E-sel TNF inh 100 (no result: CYP2C19 inhib, CYP2C9 inhib, CYP2C9 act, CYP2C19 activ, F-actin modifier)
CN(C)S(=O)(=O)c1ccc(C(=O)OCCCN=C2NS(=O)(=O)c3ccccc32)cc1	none
COc1ccc(N=C(C)C2=C(O)COC2=O)cc1	none
CC(C)CNC(=O)c1cccc(Cn2cc(Cl)cn2)c1	none
CCn1c2ccccc2c2cc(NC(=O)CSc3nccc(=O)[nH]3)ccc21	none (no result: CYP2C19 inhib, CYP2C9 inhib, CYP2C9 act, CYP2C19 activ, F-actin modifier)
O=C(NN=C1C2CC3CC1CC(Cl)(C3)C2)c1cccs1	none (no result: CYP2C19 inhib, CYP2C9 inhib, CYP2C9 act, CYP2C19 activ, F-actin modifier)
CCCCCCCCCS(=O)(=O)N/N=C/c1cccc([N+](=O)[O-])c1	CYP2C9 inhib 67.9
Nc1cc(N)nc(SCC(=O)c2ccccc2)n1	none
CCN(CC)S(=O)(=O)c1ccc(Cl)c(C(=O)Nc2cc(C)nn2-c2ccccc2)c1	none (no result: CYP2C19 inhib, CYP2C9 inhib, CYP2C9 act, CYP2C19 activ, F-actin modifier)
CCc1cc(C(=O)Cc2nc3ccccc3[nH]2)c(O)cc1O	CYP2C19 inhib 87, CYP2C9 inhib 54
Cc1cc(NC(=O)CCC(=O)N(Cc2cccs2)C(C(=O)NC2CCCC2)c2ccncc2)no1 (stereo not given)	CYP2C19 inhib 69, CYP2C9 inhib 84 (no result: F-actin modifier)
NS(=O)(=O)c1ccc(CCNC(=O)CN2CCN(c3cccc(Cl)c3)CC2)cc1	none (no result: CYP2C19 inhib, CYP2C9 inhib, CYP2C9 act, CYP2C19 activ, F-actin modifier)
O=C(N/N=C/c1ccc(OC2CSC2)cc1)c1ccccc1	none
COc1ccc2c(c1)CCc1c(C(=O)NCCc3ccc(OC)c(OC)c3)noc1-2	CYP2C9 inhib 54
Cc1ccc(CNC(=O)C2(C)Oc3ccccc3NC2=O)cc1 (stereo not given)	CYP2C19 inhib 79.2, CYP2C9 inhib 90.3 (no result: F-actin modifier)
COc1ccccc1-c1cn[nH]c(=S)n1	none
CC1CCCCN1C(=O)Nc1cccc(Cl)c1 (stereo not given)	CYP2C19 inhib 70 (no result: E-sel TNF inh)
CCc1nc(Nc2ccc3c(c2)OCO3)c2oc3ccccc3c2n1	CYP2C19 inhib 51.3, CYP2C9 inhib 75.0
Cc1cc(C)nc(NS(=O)(=O)c2ccc(NC(=O)CCC3COc4ccccc4O3)cc2)n1 (stereo not given)	none
O=C(Nc1ccc(O)cc1)c1cc(S(=O)(=O)N2CCCC2)ccc1Cl	none
Fc1ccc(NC(=S)N2CCN(c3cccc(C(F)(F)F)c3)CC2)cc1	none (no result: CYP2C19 inhib, CYP2C9 inhib, CYP2C9 act, CYP2C19 activ, F-actin modifier)
COC(=O)c1cc2n(n1)CCN(Cc1ccccc1Cl)C2=O	none
COc1ccc(CCNC(N)=S)cc1OC	none (no result: CYP2C19 inhib, CYP2C9 inhib, CYP2C9 act, CYP2C19 activ, F-actin modifier)
CC(C)CN(C(=O)c1nn(C)c(=O)c2ccccc12)c1nc2ccccc2s1	CYP2C19 inhib 53.2, CYP2C9 inhib 77.4
N#CC(C#N)=C1c2cc(S(N)(=O)=O)ccc2-c2ccc(S(N)(=O)=O)cc21	none (no result: CYP2C19 inhib, CYP2C9 inhib, CYP2C9 act, CYP2C19 activ, F-actin modifier)
Cn1cnnc1Sc1cc(N2CCN(S(=O)(=O)c3ccc4ccccc4c3)CC2)ccc1[N+](=O)[O-]	none (no result: CYP2C19 inhib, CYP2C9 inhib, CYP2C9 act, CYP2C19 activ, F-actin modifier)
Fc1ccc(NC(=S)N/N=C/c2ccc(F)c(F)c2)c(F)c1	CYP2C19 inhib 54.1
O=C(CC1CCCCC1)N1CCCC(c2nc(-c3ccc(S(=O)(=O)N4CCCC4)cc3)no2)C1 (stereo not given)	CYP2C9 inhib 60
O=C(Nc1nc(-c2cccs2)cs1)c1ccc(Cl)cc1	none

From PubChem
